Compound activity from PubChem BioAssay.
RECQ1 inh – inhibitors of human RECQ1 DNA helicase; Potency, µM (series often up to 57.3 µM), for the others: at the highest dose activity, negative = inhibition, usual class: inhibitors; P46063; AID 2549; actives 0.54% (n = 240,000); RECQ1 DNA unwinding, red fluorescence kinetic read;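 further: plate controls were vehicle for no effect and no enzyme for full effect; nearly all actives have a fitted effect of over 30% in size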
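RECQ1T1 50 nM; forked duplex (20 bp + 30-nt ss tails) 200 nM, ATP 2 mM final; pH 8.0, 2 mM MgCl2, 2.5 ug/ml poly(dI-dC); 15 min compound preincubation; discontinuous kinetic read over 2 h at RT.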
L3MBTL1 inh – blocks human L3MBTL1; Q9Y468; AlphaScreen L3MBTL1–H3K9me1 peptide binding; Potency, µM (series often up to 57.1 µM), for inactives: at the highest dose activity, negative = inhibition, most hits filed as inhibitors; actives 0.66% (n = 230,000); AID 485360; further: on the % scale 0 is the no-effect control and ±100 the full control effect; nearly all actives have a fitted effect of over 60% in size
Target sequence (Q9Y468 whole entry, looked up): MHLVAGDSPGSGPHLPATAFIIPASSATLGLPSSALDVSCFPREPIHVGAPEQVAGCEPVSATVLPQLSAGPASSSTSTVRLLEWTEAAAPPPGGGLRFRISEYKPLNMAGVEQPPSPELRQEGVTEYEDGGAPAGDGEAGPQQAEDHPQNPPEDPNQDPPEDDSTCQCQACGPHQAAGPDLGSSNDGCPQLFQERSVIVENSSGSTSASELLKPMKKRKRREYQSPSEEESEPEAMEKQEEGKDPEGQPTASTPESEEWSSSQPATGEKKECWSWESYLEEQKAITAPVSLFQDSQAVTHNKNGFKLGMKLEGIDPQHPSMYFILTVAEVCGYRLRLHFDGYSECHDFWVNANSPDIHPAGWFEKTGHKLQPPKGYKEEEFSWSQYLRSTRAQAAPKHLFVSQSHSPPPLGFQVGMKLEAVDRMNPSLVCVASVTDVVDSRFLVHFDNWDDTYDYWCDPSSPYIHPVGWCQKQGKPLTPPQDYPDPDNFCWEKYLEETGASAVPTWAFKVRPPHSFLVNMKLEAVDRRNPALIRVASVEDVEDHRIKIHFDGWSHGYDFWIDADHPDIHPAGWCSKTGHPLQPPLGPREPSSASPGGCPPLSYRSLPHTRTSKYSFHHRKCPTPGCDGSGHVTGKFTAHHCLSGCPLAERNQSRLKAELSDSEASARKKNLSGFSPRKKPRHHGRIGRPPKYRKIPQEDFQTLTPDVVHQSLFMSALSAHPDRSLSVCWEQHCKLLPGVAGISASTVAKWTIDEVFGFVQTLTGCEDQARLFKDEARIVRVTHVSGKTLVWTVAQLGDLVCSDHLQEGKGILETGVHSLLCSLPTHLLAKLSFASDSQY
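First, the protein-peptide complex forms for 30 min at room temperature (L3MBTL1 50 nM, biotinylated H3K9me1 peptide 75 nM). Next, compounds are pin-transferred and incubated 30 min. Finally, AlphaScreen beads are added and read after 30 min.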
BLM helicase inh – Bloom syndrome helicase (human) inhibition; P54132; recombinant BLM DNA unwinding, fluorescence dequenching; Potency, µM (series often up to 56.1 µM), for the others: at the top dose activity change, negative = inhibition, actives largely listed as inhibitors; actives 0.2% (n = 350,000); AID 2528;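 further: plate controls were vehicle for no effect and no enzyme for full effect; nearly all actives have a fitted effect of over 35% in size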
APE1 inh – inhibitors of human APE1 endonuclease; recombinant APE1, TAMRA/BHQ-2 abasic DNA cleavage fluorescence; Potency, µM (doses to about 65.8 µM), for inactives: at the highest dose activity change, negative = inhibition, usual class: inhibitors; actives 0.35% (n = 350,000); AID 2517;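 further: plate controls were vehicle for no effect and reference inhibitor for full effect; nearly all actives have a fitted effect of over 55% in size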
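APE1 at 0.75 nM final was preincubated with compound 15 min at room temperature, then 50 nM double-stranded THF abasic-site substrate (5'-TAMRA/3'-BHQ-2) was added. Fluorescence (ex 525/em 598 nm) was read kinetically; third-minus-first read gave activity.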
FEN1 inh-1 – blocks human flap endonuclease 1; P39748; Recombinant FEN1 flap cleavage, fluorescence, 15 min; Potency, µM (doses to about 114 µM), for inactives: at the highest dose activity change, negative = inhibition, usual class: inhibitors; actives 0.35% (n = 390,000); AID 588795; further: on the % scale 0 is the no-effect control and ±100 the full control effect; nearly all actives have a fitted effect of over 65% in size
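Enzyme 10 nM, 15 min RT preincubation with compound; start with substrate 50 nM final; reads at 0 and 15 min; qHTS titration, four-parameter Hill fit.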
WRN helicase inh – WRN helicase (human) inhibition; Q14191; WRN helicase unwinding, fluorescent forked duplex, kinetic; Potency, µM (top dose mostly 114 µM), for inactives: at the highest dose activity change, negative = inhibition, hits mostly inhibitors; actives 0.46% (n = 360,000); further: on the % scale 0 is the no-effect control and ±100 the full control effect; nearly all actives have a fitted effect of over 55% in size
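Enzyme (20 nM final) and test compound sit together 15 min at room temperature before substrate addition. Substrate is a single-forked duplex oligonucleotide (100 nM) labelled with fluorophore and quencher, with 2 mM ATP; helicase unwinding raises red fluorescence, read kinetically.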
FEN1 inh-2 – FEN1 inhibition, cherry-pick retest; Potency, µM, hits mostly inhibitors; actives 79% (n = 880); AID 720498; FEN1 flap cleavage, TAMRA/BHQ2 fluorogenic DNA substrate; shares compounds with FEN1 inh-1; further: nearly all actives have a fitted effect of over 60% in size
* = called active by the depositor; i = inactive; u = inconclusive; x = no result shown; [ ] = remark or other dose. Hits are enriched below; roughly 1% of the tested compounds scored in any of these assays. The call rests on the fitted dose curve; in most records, active means well fitted curve in the direction sought with a large enough effect; inconclusive means small, poorly fitted or top-dose-only effect, or another doubt; inactive means no such curve, though single readings can be large; an effect the other way counts as inactive or inconclusive. Potency means the concentration at half of the fitted maximal effect.

SMILES	RECQ1 inh	L3MBTL1 inh	BLM helicase inh	APE1 inh	FEN1 inh-1	WRN helicase inh	FEN1 inh-2
COc1cccc(NC(=O)Cn2cc(C(=O)c3ccc(C)cc3)c(=O)c3cc(OC)ccc32)c1	x	-3.3%	u	8.6%	79.4µM*	x	u
O=C(COC(=O)c1ccc([N+](=O)[O-])o1)NCCc1ccccc1	x	-21.8%	x	-0.5%	u	-0.2%[11.6 µM]	9.53*
CCN1CCN(c2cc(N3CCN(C(=O)c4ccco4)CC3)c3c4c(onc24)-c2ccccc2C3=O)CC1	x	x	-25.3%	-22.7%	u	151.9%	x
CN1CCN(c2cccc(Nc3nn4c(=O)c5ccccc5nc4s3)c2)CC1	x	x	x	x	x	x	42.6*
CCN1CCSc2ccc(C(=O)NC(C)c3ccccc3)cc21 (stereo not given)	x	x	-4.4%	x	9.2%	x	x
COc1ccc(-c2nn(-c3ccccc3)cc2/C=C2/SC(=S)N(CCC(=O)O)C2=O)c(C)c1	x	-24.0%	u	u	u	-21.3%	67.5*
CN(Cc1cccs1)c1ncnc2ccc(-c3ccc4cnn(C)c4c3)cc12	x	x	x	x	x	x	33.8*
O=C(O)COc1ccccc1C=NNc1ccc([N+](=O)[O-])cc1S(=O)(=O)Nc1ccc(Cl)cc1	x	-5.1%	x	-3.6%	-15.5%	u	75.7*
CCc1nc2c(OCc3ccc(Cl)cc3Cl)cccn2c1N(C=O)Cc1ccc(OC)cc1	x	x	x	x	x	1.5%[57.1 µM]	x
Cc1cccc(C2=NN(c3ccccc3)[C@H](CO)[C@H]2c2ccc(Cl)cc2)c1	-20.6%[81.1 µM]	83.3%	-12.6%[75.6 µM]	-11.9%	-8.4%	-7.6%	x
CCOC(=O)CC(=O)CSc1nc2sc(C)cc2c(=O)n1Cc1ccco1	9.7%	x	-11.9%	0.1%	-16.1%	4.5%	x
COc1ccc(C(CNC(=O)c2ccc(S(=O)(=O)Nc3ccccc3OC)cc2)N2CCCC2)cc1 (stereo not given)	x	x	x	x	-8.1%	1.6%	x
CCCCCCCCSC1=CC(=O)C(OC)=C(OC)C1=O	x	x	x	x	x	-11.6%	x
CCOc1cc(/C=C2\C(=O)N(CCC#N)N=C2C)ccc1OCC(N)=O	-28.0%	-3.9%	1.3%	0.1%	-4.6%	-13.4%[57.1 µM]	u
Cc1ccc(-c2nn(C)c(=O)c3ccccc23)cc1S(=O)(=O)NCCN1CCOCC1	-5.1%	-7.3%	2.1%	0.5%	11.6%	-15.0%	x
c1ccc(CN2CCC(N3CCC(N4CCCCCC4)CC3)CC2)cc1	x	-12.3%	-6.3%	15.5%	-6.6%	-17.7%	x
C[C@H](CO)N1C[C@H](C)[C@H](CN(C)S(=O)(=O)c2cccs2)OCc2cnnn2CCCC1=O	x	x	x	x	x	7.3%	x
COc1ccc(C(=O)NC2CCCCCC2)cc1S(=O)(=O)N1CCCc2ccccc21	-10.7%	x	-9.1%	18.2%	9.2%	-1.9%	x
N#Cc1cccc(-c2csc(N3CCC(C(N)=O)CC3)n2)c1	x	x	x	-9.9%	x	x	x
CN1CCC[C@H]1CCNc1ccc2c(=O)c3ccccc3n(C)c2c1	x	x	x	x	56.2µM*	u	42.6*
O=C(O)CSc1cc(NS(=O)(=O)c2cccc([N+](=O)[O-])c2)c2ccccc2c1O	-15.1%	u	17.8µM*	-4.8%	3.16µM*	39.8µM*	75.7*
N#CC(C#N)=C(N)/C(C#N)=C/c1cc(O)c(O)c(O)c1	u	u	x	u	8.91µM*	u	19*
CN(C)CCNc1ccc(CO)c2oc3ccc(O)cc3c(=O)c12	x	x	x	x	35.5µM*	7.4%[11.6 µM]	30.1*
COc1ccc(CNc2ncnc3c2[nH]c2cc(OC)c(OC)cc23)cc1	-28.9%	-3.1%	u	-6.5%	35.5µM*	-24.6%[57.1 µM]	30.1*
Cc1ccc(S(=O)(=O)Nc2ccc(-c3ccc(N4CCCCCC4)nn3)cc2)cc1C	x	x	-4.4%	x	10.0%	x	x
SMILES	RECQ1 inh	L3MBTL1 inh	BLM helicase inh	APE1 inh	FEN1 inh-1	WRN helicase inh	FEN1 inh-2
CN(CCC#N)C(=O)COC(=O)c1c2c(nc3ccccc13)/C(=C\c1ccco1)CC2	x	x	x	x	50.1µM*	u	67.5*
O=C(O)c1cn(C2CC2)c2cc(N3CCN(S(=O)(=O)c4ccc5c(c4)OCCO5)CC3)c(F)cc2c1=O	i	3.0%	-11.3%	0.1%	u	79.4µM*	42.6*
COCCn1c(=NC(=O)c2ccc3c(c2)OCCO3)sc2cc(S(N)(=O)=O)ccc21	-3.7%	x	-4.7%	-3.9%	-2.5%	-9.4%[11.6 µM]	u
Cc1ccccc1CN1CCc2nc(N3CCN(c4ncccn4)CC3)ncc2C1	x	x	0.9%	x	u	x	67.5*
COc1cc(-c2cc(=O)c3c(O)c(OC)c(OC)c(O)c3o2)ccc1O	12.6µM*	u	-8.6%	u	u	u	33.8*
Cc1cccc(Nc2nc(C)nc3c2oc2ccccc23)c1	x	x	-1.0%	58.2%	u	-4.3%	x
Oc1ccc(Br)cc1C1C=C(c2ccc3c(c2)OCO3)NC(c2ccc(Br)cc2)N1 (stereo not given)	x	x	x	x	-5.9%	x	x
C[C@H](NS(=O)(=O)c1ccc(Cl)cc1)C(=O)OCC(=O)Nc1cc(S(=O)(=O)N2CCOCC2)ccc1Cl	x	x	x	x	-2.6%	-3.2%	x
O=C(COC(=O)c1ccc([N+](=O)[O-])o1)Nc1ncc(Cl)cc1Cl	x	u	x	-29.3%	u	u	10.7*
CCC(C)c1c(NS(=O)(=O)c2ccc(C)cc2)o[nH]c1=O (stereo not given)	x	x	x	x	4.3%	-1.4%	x
